Screens deposited in PubChem by The Scripps Research Institute Molecular Screening Center.
TEAD-YAP inh: TEAD-YAP interaction inhibition, primary screen, TEAD-YAP interaction inhibitor project, luminescence, HEK-TIYL cells. 640,000 compounds, 1.4% hits. inhibition, % at 9.12 µM. TEAD-Gal4/YAP UAS-luciferase luminescence. AID 1259422, 2018; in the data active = inhibition above about 32%
MITF inh: MITF inhibitors, primary screen, biochemical, AlphaScreen, human. Microphthalmia-associated transcription factor (Homo sapiens), O75030. AID 1259374, 2018. 650,000 compounds, 0.91% hits. AlphaScreen MITF homodimerization, bead proximity signal. inhibition, % at 2.6 µM; in the data active = inhibition above about 50%
FBW7 act: FBW7 E3 ligase activators, primary screen, biochemical, AlphaScreen, human | AlphaScreen FBW7–phospho-cyclin E peptide binding, activator screen | 650,000 compounds, 0.13% hits | normalized activity (activation), % at 26.1 µM; in the data active = normalized activity above about 1.9%;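 note: purified mutant Fbw7 with reduced substrate affinity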
GPR151 activ: activators of human GPR151, primary screen, cell-based, PathHunter beta-arrestin, luminescence; G-protein coupled receptor 151 (Homo sapiens), Q8TDV0; PathHunter beta-arrestin GPR151 cells; activation, % at 11.2 µM; 650,000 compounds, 1% hits; AID 1508602, 2020; in the data active = activation above about 4.9%
GPR151 conf act: GPR151 activators, triplicate retest, confirmation, cell-based, PathHunter beta-arrestin, luminescence; shares compounds with GPR151 activ; GPR151 PathHunter beta-arrestin cells, 90 min; % of EA-reagent control over plate median; activation, % at 11.2 µM; 6,700 tested, under 10 active; AID 1508609, 2020;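 active = mean percent activation across replicates above the confirmation screen cutoff of 4.91%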
GPR119 counter: GPR119 activators in beta-arrestin cells, counter-screen for GPR151 activator project, cell-based, PathHunter beta-arrestin, luminescence, triplicate | 6,700 compounds, 0.3% hits | shares compounds with GPR151 activ | 90 min; 0 = compound-well median, 100 = enzyme-acceptor control | AID 1508611, 2020 | activation, % at 11.2 µM;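 active = mean percent activation in the counterscreen above 29.09%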;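 note: counterscreen on off-target GPR119 to flag nonselective hits from the GPR151 activator screen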
Large screens that a line does not name were inactive (follow-up assays come after a bar, where shown). This is a sample that favours compounds with a hit; in the whole collection about 3.5% have one here.

Cc1cccc(CN2C(=O)C3CCCN3c3ccc(C#N)cc32)c1 (stereo not given)	GPR151 activ 9.4 | GPR151 conf act inactive | GPR119 counter inactive
COc1cccc(C(=O)N2CCC3(CC2)CC3C(=O)Nc2ccccc2)c1OC (stereo not given)	none
COc1cc(Br)cc(/C=N/NC(=O)CNc2ccccc2C)c1O	GPR151 activ 5.9 | GPR151 conf act inactive | GPR119 counter inactive
O=C(O)CCN1C(=O)/C(=C\c2cccc(O)c2)SC1=S	none
O=c1oc2ccccc2cc1-c1csc(-c2ccccc2Cl)n1	none
CCC(=O)Nc1nc2c(Cl)ccc(Cl)c2s1	none
CC(Oc1cccc(Cl)c1)C(=O)N/N=C/c1ccccc1O (stereo not given)	GPR151 activ 6.6 | GPR151 conf act inactive | GPR119 counter inactive
CCN(CC)C(=O)C1CCCN(c2nc(Nc3ccc(NC(C)=O)cc3)c3ncn(CCN4CCCC4=O)c3n2)C1 (stereo not given)	GPR151 activ 6.4 | GPR151 conf act inactive | GPR119 counter inactive
CC(=O)Nc1ccc(NC(=O)C(C)Sc2ccccc2)cc1 (stereo not given)	GPR151 activ 11 | GPR151 conf act inactive | GPR119 counter inactive
COC(=O)c1ccc(NC(=O)CSc2nc3ccccc3[nH]2)cc1	none
COc1cc(CN2CCN(S(=O)(=O)c3ccccc3)CC2)ccc1OCc1ccccc1	none
Cc1ccc(CN2CCNC(=O)C2CC(=O)N2CCCN(Cc3ccccn3)CC2)o1 (stereo not given)	GPR151 activ 5.6 | GPR151 conf act inactive | GPR119 counter inactive
CC1=CC(C)(C)N2C(=O)C3(C(C#N)=C(N)OC4=C3C(=O)CC(C)(C)C4)c3c(C)c(C)cc1c32 (stereo not given)	GPR151 activ 9.5 | GPR151 conf act inactive | GPR119 counter inactive
CC/C(C)=N\NC(=O)c1cc(-c2ccccc2)nc2ccccc12	none
CC(C)N(CCNC(=O)c1cccc(Nc2ccnn2C)n1)C(C)C	GPR151 activ 6.1 | GPR151 conf act inactive | GPR119 counter inactive
COc1cccn2c(C(=O)Nc3ccc(Cl)cc3)c(C(F)(F)F)nc12	GPR151 activ 14 | GPR151 conf act inactive | GPR119 counter inactive
Cc1ccc2ccc(C(Nc3ccccn3)c3cccc(O)c3)c(O)c2n1 (stereo not given)	none
CCCNc1ccnc(N2CCC(N3CCOCC3)CC2)n1	none
S=c1nc2c(n[nH]1)c1ccccc1n2CCc1ccccc1	GPR151 activ 6.5 | GPR151 conf act inactive | GPR119 counter inactive
CC1(C)C(=O)Nc2ccccc2N1C(=O)COc1ccc(-c2ccc(C#N)cc2)cc1	none
CCc1ccccc1N(C)C(=O)c1cc2cc(OC)ccc2oc1=O	GPR151 activ 5.9 | GPR151 conf act inactive | GPR119 counter inactive
COc1ccccc1NC(=O)Cn1c(=O)n(Cc2ccc(F)cc2)c(=O)c2cccnc21	none
COc1ccc(Cl)cc1NC(=O)c1oc(=O)c2ccccc2c1-c1ccc(C)cc1	none
COc1ccc(CCn2c(=O)c(C#N)cc3c(=O)n4cccc(C)c4nc32)cc1OC	GPR151 activ 7.4 | GPR151 conf act inactive | GPR119 counter inactive
Cc1ccc(CN2CCNC(=O)C2CC(=O)N2CCCN(c3ncccn3)CC2)o1 (stereo not given)	none
O=C(NC(NC(=O)c1ccccc1F)c1ccc2c(c1)OCO2)c1ccccc1F	GPR151 activ 11 | GPR151 conf act inactive | GPR119 counter inactive
Cc1ccc(NC(=O)CCc2nnc3ccc(N4CCC(C)CC4)nn23)cc1	GPR151 activ 5.0 | GPR151 conf act inactive | GPR119 counter inactive
O=C(/C=C/Nc1ccccc1F)c1ccc(Br)cc1	none
Cc1sc(NC(=O)c2ccc(N3CCCCC3)c([N+](=O)[O-])c2)c(C#N)c1C	GPR151 activ 13 | GPR151 conf act inactive | GPR119 counter inactive
O=C(N/N=C/c1cccc(O)c1)c1ccc(Br)o1	GPR151 activ 8.3 | GPR151 conf act inactive | GPR119 counter inactive
C/C(=N\Nc1ccccc1Cl)c1ccccn1	none
COc1ccc(-c2cn(S(=O)(=O)c3ccc(Cl)cc3)nc2N)cc1	none
